Reference: PubChem BioAssay AID624297 (National Center for Advancing Translational Sciences (NCATS), 2012)
Among all 340,000 compounds or so, about 6,200 (1.8%) were called active. Roughly 10% stayed inconclusive and do not appear here. The entries come from a sample that favours actives as a whole. A number with no mark means an inactive call. The call rests on the fitted dose curve; in most records, active means well fitted activation curve with a large enough effect; inconclusive means small, poorly fitted or top-dose-only effect; inactive means no such curve, though single readings can be large or run the other way.

Assay: A quantitative high throughput screen for small molecules that induce DNA re-replication in SW480 colon adenocarcinoma cells. Further: nearly all actives have a fitted effect of over 55% in size. On re-replication activation: % of control where 0% means no effect.
Details: Hoechst DNA content imaging, 48 h; series mostly up to 46.1 µM; re-replication activation: at the top concentration
Summary of the method: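 Readout is total intensity of Hoechst-stained nuclei, excited at 405 nm and collected at 500-530 nm. Compound treatment lasted 48 hr at 37 C in 5% CO2 before staining.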
Potency means the concentration at half of the fitted maximal effect.

SMILES | re-replication activation | Potency
CCc1ccc(NC(=O)CSc2nc3ccccc3c(=O)n2CCN2CCOCC2)cc1 | 4.56% | 
COc1ccc(OC)c2c(N)c(C#N)c(C(F)(F)C(F)(F)F)nc12 | -1.2% | 
O=C(NCCc1ccccc1)c1c[nH]c2ccc(F)cc2c1=O | 2.52% | 
COc1ccc(CNC(=O)COC(=O)C2=Cc3ccccc3OC2)cc1 | 2% | 
CCOC(=O)c1c(C)[nH]c(C)c1S(=O)(=O)N(C)CC(=O)Nc1ccccc1C | -3.39% | 
O=C1COc2ccc(C(=O)COC(=O)CCOc3ccccc3)cc2N1 | -4.67% | 
COc1ccc2sc(-c3ccc(S(C)(=O)=O)cc3)c(C#Cc3cncn3C)c2c1 |  | 5.8 µM (active)
CCOc1ccccc1NC(=O)Cc1cccs1 | -0.185% | 
O=c1[nH]c2c(c(=O)n1-c1ccccc1)CCO2 | -5.03% | 
CCCCSc1nc2ccccc2[nH]1 | -19.9% | 
COc1ccccc1CNC(=O)c1ccc(Cl)c(S(=O)(=O)N2CCCC2)c1 | -7.01% | 
CCC(C)C1(C2CCCC2)NC(=O)NC1=O (centres undefined) | -5.75% | 
CCCCCCOc1ccc(OC(=O)c2cccnc2)cc1 |  | 8.2 µM (active)
COc1ccc(-c2nc3cnccn3c2NC2CCCCC2)cc1-c1cccc(Cl)c1 |  | 5.17 µM (active)
CCn1c(C(O)c2cc(OC)ccc2OC)nc2ccccc21 (centres undefined) | -0.993% | 
O=C(COC(=O)c1cccnc1Cl)NC(=O)NC1CCCCC1 | -1.97% | 
COc1ccccc1N1CCN(CC(=O)NC(=O)NCc2ccco2)CC1 |  | 5.8 µM (active)
COc1cc(OC)c2c(-c3cccc(-c4cccc(N)c4)c3)cc(=O)oc2c1 |  | 3.66 µM (active)
Cc1ccc(-c2nn(-c3ccc(F)cc3)cc2C(=O)NCC(c2cccs2)N2CCOCC2)cc1 (centres undefined) |  | 23.1 µM (active)
CCOC(=O)c1ccccc1NS(=O)(=O)c1c(C)nc2sccn2c1=O | -10.1% | 
COc1cc(OC)cc(C(=O)NCC(=O)N2CCCCCCC2)c1 | -20.2% | 
O=C(NNc1nc(N2CCCC2)nc(N2CCCC2)n1)c1ccccc1 | -0.98% | 
C=CC(COCc1ccccc1)N(CC(=O)OC)S(=O)(=O)c1cc(Br)ccc1OC (centres undefined) | 4.23% [at 9.22 µM] | 
COc1ccc(S(=O)(=O)N(CC(=O)N/N=C/c2ccccc2C(=O)O)c2ccccc2OC)cc1 | -2.38% | 
O=c1nc(NO)ccn1C1CCCO1 (centres undefined) | -2.96% | 

SMILES | re-replication activation | Potency
COC(=O)c1ccc(CSc2nc3ccccc3c(=O)n2-c2cccc(OC)c2)o1 | -0.0715% | 
CC1(C(=O)N/N=C/c2cc3c(cc2Br)OCO3)CC1(Br)Br (centres undefined) | 14.3% | 
CC(OC(=O)CNC(=O)c1ccc(Cl)c([N+](=O)[O-])c1)C(=O)NCc1ccco1 (centres undefined) | -91% | 
CC[C@]1(C(=O)OC)[C@H]2C(=O)N(Cc3ccccc3)C(=O)[C@H]2[C@H]2CN=C(SCc3ccccc3)N21 | -6.22% | 
C=CCn1c(SCc2c(C)noc2C)nc2sc3c(c2c1=O)CCC(C)C3 (centres undefined) |  | 9.2 µM (active)
CN(C(=O)c1cccc(NC(=O)Cc2cccc(NC(=O)C3CCCN(C(=O)C4CC4)C3)c2)c1)C1CCC1 (centres undefined) | 3.52% [at 9.22 µM] | 
COc1cc(CN2CCC(n3nccc3NC(=O)CCCc3ccccc3)CC2)ccc1O | -4.37% | 
COc1ccc(/C=N/NS(=O)(=O)c2ccc(NC(C)=O)cc2)cc1 | 1.07% | 
COc1cccc(CNC(C)C(=O)Nc2ccc(S(=O)(=O)N3CCCC3)cc2)c1 (centres undefined) | -23.3% | 
COC(=O)c1ccc(C)c(NC(=O)Cn2c(C)csc2=O)c1 | 5.59% | 
COc1ccc(NC(=O)CSc2nc3ccccc3c(=O)n2C)cc1 | -4.2% | 
O=C1C[C@@H]2c3c(cccc3CN1Cc1ccccc1)C[C@@H](O)[C@H]2O | -3% | 
CCN(CC)C(=O)[C@H]1CC(CC(=O)NCc2ccco2)C(=O)N2CCc3c([nH]c4ccccc34)[C@]12C (some centres undefined) | 0.301% | 
COc1ccccc1CC(=O)Nc1ccc(F)cc1F | 15.1% | 
Cc1c(C)n(Cc2ccc(Cl)cc2)c2ccc(C(=O)NCCCN3CCOCC3)cc12 |  | 20.6 µM (active)
O=C(c1nnc(-c2ccc(Cl)cc2)o1)C1CCCC1 | -1.19% | 
Cc1cc(C)n(-c2ccc(C(=O)O)cc2[N+](=O)[O-])n1 | -17% | 
CC(C)C[C@H]1CN([C@@H](CC(C)C)CN2CCC[C@@H]2CN2C(=O)C(=O)NC[C@@H]2Cc2ccccc2)C(=O)C(=O)N1CCc1ccccc1 | 12.5% | 
CCC(CO)Oc1cc(NC(=O)c2cccc3ccccc23)c2ncn(C(C)C)c2c1 (centres undefined) | -5.66% [at 9.22 µM] | 
CC(C)(C)OC(=O)C[C@@H]1C/C=C\C[C@@H](CC(=O)N(CCO)Cc2ccccc2)C(=O)N[C@H](Cc2ccccc2)COC1=O | -1.83% | 
Oc1ccc(CNc2ccccc2O)cc1 |  | 20.6 µM (active)
CC(Oc1ccc2c(-c3ccccc3)cc(=O)oc2c1)C(=O)NC(Cc1c[nH]c2ccccc12)C(=O)O (centres undefined) | -6.21% | 
Cc1ccc(S(=O)(=O)n2oc(=O)c(C3CCCCC3)c2N)cc1 | 0.714% | 
O=C(Nc1c[nH]c(=O)[nH]c1=O)OCc1ccccc1 | -3.99% | 
